Measured values: ChEMBL document CHEMBL4513216, “Probing the Open Global Health Chemical Diversity Library for Multistage-Active Starting Points for Next-Generation Antimalarials” (ACS Infect Dis, 2020)
Screen size: about 68,000 compounds; about 2,700 (4%) showed an effect of 50% or more. The full list was thinned out, with strong results kept by preference.

Tested on: Plasmodium berghei
Assay: Screen against P. berghei liver stage (PbLuc), transformed with Luciferase, at 2uM
Type: functional, HepG2
Settings: tested at 2 uM

Row | Structure (SMILES) | INHIBITION
1 | Cc1cc(C(=O)NCCN2CCCCCC2)nn1C(C)(C)C | -5.98%
2 | CC(c1cccc(O)c1)N(C)S(N)(=O)=O (stereo not drawn) | -21.47%
3 | Cc1cnccc1CN1Cc2ccccc2OC2(CCC(CO)CC2)C1 (stereo not drawn) | 19.76%
4 | CCCN(CCOC)C(=O)c1cc(Cn2c(C)nc3ccccc32)[nH]n1 | -8.53%
5 | CCc1ccc(O)c(C(=O)N2CCCN(CC(=O)N(CC)CC)CC2)c1 | 46.3%
6 | Cc1n[nH]c(C2CN(C(=O)CCc3cscn3)CCO2)n1 (stereo not drawn) | -4.43%
7 | O=C1CC(N(C(=O)c2ccc(F)c(F)c2)C2CC2)C(=O)N1 (stereo not drawn) | -20.51%
8 | CN(Cc1c(F)cccc1Cl)C(=O)c1cnn(CCN2CCCCC2)c1 | 60.04%
9 | Cc1nn(C)c2ncnc(N3CCCC(OCc4cccnc4)C3)c12 (stereo not drawn) | 70.81%
10 | CN(Cc1ccn[nH]1)Cc1c[nH]nc1-c1ccc(F)cc1 | -35.45%
11 | c1csc(CNCC2COCc3c(-c4ccoc4)nnn3C2)n1 (stereo not drawn) | -45.9%
12 | CC(C)c1nc(CNc2ccc(CCO)cc2)cs1 | 2.76%
13 | CN(C)CC1CN(Cc2coc(-c3ccc(Cl)cc3)n2)CCO1 (stereo not drawn) | 35.23%
14 | CN(Cc1ccccc1CN1CCCC1)C(=O)c1c(O)cccc1O | 54.29%
15 | Fc1ccc(OCCNC2CCN(Cc3ccccn3)CC2)c(F)c1 | -31.26%
16 | CCCNC(=O)c1cn(C(C)(C)C)c2ncccc12 | 12.87%
17 | CCc1n[nH]c(C2CN(C(=O)CCc3cscn3)CCO2)n1 (stereo not drawn) | 12.81%
18 | CCc1nnc2n1CCN(CC(=O)Nc1cc(C(C)(C)C)nn1C)C2 | 54.85%
19 | CCc1cnc(NCC(c2ccncc2)N2CCOCC2)nc1 (stereo not drawn) | 0.12%
20 | COc1cc(CNC(=O)Nc2nnc(C(F)(F)F)s2)ccc1O | 45.4%
21 | Cn1cc(N2CCN(c3ccc(C#N)cc3F)CC2=O)cn1 | 53.98%
22 | CC(C)OCCSc1nnnn1C1CCOCC1 | 17.37%
23 | c1cc2c(cc1CN1CCC(Cc3noc(C4CC4)n3)CC1)OCCO2 | 1.52%

Row | Structure (SMILES) | INHIBITION
24 | O=C([C@H]1C[C@@H]2[C@@H](C1)OCCN2CC1CC1)N1CCCC1 | -1.29%
25 | CC(C1CC1)N(CC(=O)NCC(F)(F)F)C1CC1 (stereo not drawn) | 54.02%
26 | CC(NC(=O)N1CCC2(C1)OCCO2)c1cccc(Cl)c1 (stereo not drawn) | 22.12%
27 | Cc1ccnc(N2Cc3cnn(Cc4ccc(F)cc4)c3C2)n1 | -38.09%
28 | Nc1nc2nc(C3CCCN(C(=O)c4cnccn4)C3)ccc2s1 (stereo not drawn) | 46.98%
29 | CN(Cc1cccc(C#N)c1)C(=O)C1CC(c2cccc(F)c2)=NO1 (stereo not drawn) | 17.47%
30 | Cc1nn(C)c(N2CCOCC2)c1CNC1CCC(O)CC1 (stereo not drawn) | -5.7%
31 | Cc1cc(NCCc2nnc(N)s2)nc(-c2ccccc2)n1 | 7.02%
32 | O=C(c1cocn1)N1CCC2(CC1)CC(OCC1CC1)CO2 (stereo not drawn) | 1.33%
33 | COc1cc(NC(=O)c2cc(C)sc2C)c(C(=O)N(C)C)cc1OC | 58.24%
34 | CCn1ccnc1CN1CCN(CCOc2ccc(C#N)cc2)CC1 | -12.75%
35 | O=S(=O)(NCc1ccccc1)Nc1ccc(-n2cncn2)cc1 | 4.12%
36 | CNC(=O)C(C)CNC(=O)c1coc(COc2cccc(F)c2F)n1 (stereo not drawn) | 16.32%
37 | CC(CN1CCCC1=O)NC(=O)c1ccc(C(F)(F)F)[nH]c1=O (stereo not drawn) | -85.12%
38 | COCCOC1CCN(C(C(=O)O)c2c(Cl)cccc2OC)CC1 (stereo not drawn) | -17.86%
39 | CC1CN(C(=O)Nc2cc(C(F)(F)F)c[nH]c2=O)CC(C)(C)O1 (stereo not drawn) | 51.31%
40 | CC(C)c1nnc2ccc(N3CCC(C(=O)O)CC3)nn12 | 16.54%
41 | O=C(Nc1cc[nH]n1)c1ccc(COCC(F)(F)F)cc1 | -20.91%
42 | OCC1(O)CCN(c2ccnc3c(C(F)(F)F)cccc23)CC1 | -100.41%
43 | CC(C1CC1)N(C)C(=O)CCn1cccn1 (stereo not drawn) | 31.51%
44 | Cc1cccc(N2CCC(NC(=O)CCCc3cccs3)CC2)n1 | -52.85%
45 | NC1CCN(C2CCN(c3ccc(-c4ccco4)cc3)CC2)CC1 | 55.36%
46 | CCNC(=O)NCCCn1nc2ccccn2c1=O | -53.4%

Row | Structure (SMILES) | INHIBITION
47 | CC(=O)N1CCCC1c1nccnc1Nc1ncccn1 (stereo not drawn) | 13.33%
48 | O=C(c1ccoc1)N1CC[C@H]2OCC[C@@]2(COc2ncccc2F)C1 | 30.79%
49 | Cc1cn[nH]c1C1CCCCN1C(=O)CCc1c(C)n[nH]c1C (stereo not drawn) | 5.34%
50 | C1CCN(CCN2CCCCC2C2OCCO2)CC1 (stereo not drawn) | -26.04%
51 | CN(CCc1ccccn1)C(=O)c1cccs1 | 24.64%
52 | CS(=O)(=O)NCc1cncc2c1CCN(CC1CCOC1)C2 (stereo not drawn) | 52.05%
53 | Cc1ncsc1COC(=O)c1cccc2c1OCCO2 | 38.1%
54 | CN(C)C(=O)N1CCN(C)c2ncccc2C1 | 47.25%
55 | CSCCc1ccc(NC(=O)NC(C)Cn2cncn2)cc1 (stereo not drawn) | 60.34%
56 | COCC(=O)N1CCn2c(CN3CCN(C)CC3)cnc2C1 | -11.88%
57 | CN(C)Cc1ccc(C2CCCCN2C(=O)c2ncccc2O)cc1 (stereo not drawn) | 56.16%
58 | CC(C1CC1)N(CC(=O)NC(=O)NC1CC1)C1CC1 (stereo not drawn) | 31.39%
59 | Cc1cnc(C)c(N2CC[C@H](N3CCOCC3)[C@H](CCCO)C2)n1 | 37.87%
60 | CNC(=O)CS(=O)(=O)NC1CCC(C)CC1 (stereo not drawn) | 7.46%
61 | CN(C)C[C@@H]1C[C@@H]2CN(C(=O)c3ccoc3)CC[C@@H]2N1CC1CC1 | -72.76%
62 | CC(C)NC(=O)c1nc(Cn2c(C(F)F)nc3ccccc32)no1 | 51.42%
63 | CC(C)N1CCOC(c2ccnc(N(C)C)n2)C1 (stereo not drawn) | -2.41%
64 | Fc1ccc(N2CCCN(Cc3ccc(-c4cc[nH]n4)o3)CC2)cc1 | -62.99%
65 | c1nc2n(n1)CC(NCc1nc(-c3ccsc3)no1)CC2 (stereo not drawn) | -14.3%
66 | CCc1nc(C2CCCN2C(=O)CCc2nc(C3CC3)no2)no1 (stereo not drawn) | -25.46%
67 | CCN(C)c1cc(CNC(=O)CNC(=O)CC2CCCCC2)ccn1 | -15.05%
68 | CN1Cc2c(C(=O)NC3CCCCC3)ncn2-c2ccccc2S1(=O)=O | -2.38%
